Test results as given in PubChem BioAssay AID686978 (National Center for Advancing Translational Sciences (NCATS), 2013).
Several values for one entry are separate records, joined by “and”; a condition that tells them apart may be missing. Equal entries are not always repeated. Out of some 420,000 compounds screened, about 64,000 (15%) were called active. Another 27% or so got no clear call; they are omitted. A selection follows. A number with no mark means an inactive call. The call rests on the fitted dose curve; in most records, active means well fitted inhibition curve with a large enough effect; inconclusive means small, poorly fitted or top-dose-only effect; inactive means flat fitted curve, though single readings scatter. Numbered stars: 1 amine (or outer) side, 2 acyl side, 3 side chain; on linkers, the order of the positions; unused ones are H or OH. Bridge positions count the residues as written; N and C are the ends. Square brackets hold non-standard residues; d marks the D form. Peptide text beside a SMILES is read from it. * marks the point of attachment. X11 = NC1=N[C@@H]([C@H](N[*:1])C(=O)[*:2])C[C@H](O)N1; ΔAla(Z-3-ureido) = NC(=O)N/C=C(\N)C(=O)O; β3hOrn = NCCC[C@H](N)CC(=O)*; Dap = NC[C@H](N)C(=O)O

Test: qHTS for Inhibitors of human tyrosyl-DNA phosphodiesterase 1 (TDP1): qHTS in cells in absence of CPT; further: nearly all actives have a fitted effect of over 55% in size
Conditions: DT40 Tdp1-/- hTDP1 cells, no CPT, ATP luminescence, 48 h; activity change, negative = growth inhibition: at 46.2 µM (top of the series)
Procedure, shortened: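 A cellular qHTS used chicken DT40 cells lacking endogenous Tdp1 but carrying stably transfected human TDP1. Compounds were applied without camptothecin, and cell growth kinetics were judged by ATP-dependent luminescence after ≥48 hr.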
On the % scale 0 is the no-effect control and ±100 the full control effect; potency means the concentration at half of the fitted maximal effect.

In order of rising “activity change, negative = growth inhibition” value:
1. COc1cc(F)c(C2=CC(=O)CC(C)(C)C2)cc1F  -29.6%
2. COc1ccc2c(c1)CCc1cnc(-n3ncc(C(=O)NCCN4CCOCC4)c3C)nc1-2  -29.3%
3. COc1ccc(NC(=O)Cn2c(=O)cc(C)c3c(C)nn(-c4cccc(Cl)c4C)c32)cc1OC  -28.5%
4. Cc1ccccc1CCN(CC(=O)NC1CCCCC1)C(=O)c1csnn1  -27.2%
5. O=C(Nc1ccc(Cl)cc1)c1ccsn1  -26%
6. CC(C)Nc1ccc(-n2nc3ccccc3[n+]2[O-])cc1  -25.7%
7. CCOC(=O)C(Cc1ccccc1)NC(=O)CCc1c(C)nc2c(c(C)nn2-c2ccc(C)c(C)c2)c1C (stereo not given)  -25.1%
8. Cc1c(Br)c([N+](=O)[O-])nn1C(C)C(=O)Nc1nccs1 (stereo not given)  -24.7%
9. Fc1ccc(Nc2nnns2)cc1  -24.1%
10. O=C(Nc1ccc(NC(=O)c2cccs2)cn1)c1ccco1  -24%
11. Fc1ccccc1/C=N/n1c(-c2cccnc2)n[nH]c1=S  -23.5%
12. COc1ccc2c(c1)c1nc3n(c(=O)c1n2CC(=O)Nc1ccccc1)CCS3  -22.7%
13. C[C@@H]1CN(Cc2ccc3c(c2)CN(Cc2ccc(Oc4ncccn4)cc2)CCO3)C[C@H](C)O1  -22.2%
14. O=C(Nc1cc(-c2nn(CC(=O)N3CCCCC3)c(=O)c3ccccc23)ccc1N1CCOCC1)c1ccc(Cl)cc1  -22%
15. CC(C)NC(=O)Nc1cccc2c1O[C@@H](CN(C)S(=O)(=O)c1ccc(F)cc1)[C@@H](C)CN([C@H](C)CO)C2=O  -21.8%
16. CCOC(=O)N1CCC(N2CCOc3ccc(CN4CCC(O)(c5cccnc5)CC4)cc3C2)CC1  -21.8%
17. Clc1ccc(Nc2ccc3ccccc3n2)cc1  -21%
18. Cc1cc(/C=C2\SC(=Nc3ccc(N4CCOCC4)cc3)N(C)C2=O)c(C)n1-c1cccnc1  -20.8%
19. CCOCCCN(C(=O)Cn1nnc(-c2ccc(OC)c(OC)c2)n1)C(CC)C(=O)NC1CCCC1 (stereo not given)  -19.6%
20. COc1ccc(NC(=O)N2CCCC(c3nc(-c4ccc(F)cc4)no3)C2)cc1 (stereo not given)  -18.8%
21. CCOc1ccccc1NC(=O)Cc1cccs1  -17.5%
22. CCN(CC(=O)NCCc1ccccc1)S(=O)(=O)c1ccccc1  -17.2%
23. Cc1cc(Nc2ccccc2)nc(N)n1  -15.7%
24. O=C(N/N=C/c1cccc(OCc2ccccc2)c1)c1ccc(Br)o1  -15.6%
25. C[C@@H]1CN([C@@H](C)CO)C(=O)c2cc(Br)cnc2O[C@@H]1CN(C)C(=O)C1CCCCC1  -14.5%
26. Cn1c(SCC(=O)N2CCOCC2)nnc1-c1ccc(NC(=O)c2ccccc2F)cc1  -14.2%
27. CC(CC(=O)Nc1cc(C(F)(F)F)ccc1Cl)c1ccccc1 (stereo not given)  -13.9%
28. O=C(O)CC1(CC(=O)Nc2cccc(C(F)(F)F)c2)CCCC1  -12.9%
29. CCN(CC)S(=O)(=O)c1cccc(-c2n[nH]c(=S)n2/N=C/c2ccc(C(=O)OC)cc2)c1  -12.8%
30. O=S(=O)(Nc1ccc(-c2ccc(N3CCOCC3)nn2)cc1)c1cc(Cl)ccc1Cl  -11.9%
31. O=C(CSc1nnc(-c2ccco2)o1)NCC(=O)c1ccccc1  -11.8%
32. CC1CCN(C(=O)C2CCN(S(=O)(=O)N3CCC4(CC3)OCCO4)CC2)CC1  -11.6%
33. Cc1ccc(N2C(=O)CN=C2Nc2nc(C)cc(C)n2)cc1  -11.4%
34. Cc1ccc(C)c(NC(=O)CSc2nnc(Cc3cccn3C)n2-c2ccc(F)cc2)c1  -11.3%
35. CC1CN(c2cc(=O)n(-c3cccc(Br)c3)c(=O)[nH]2)CC(C)O1 (stereo not given)  -10.8%
36. O=C(CSC1=Nc2ccccc2C2=NC(c3ccccc3)C(=O)N12)NCC1CCCO1 (stereo not given)  -10.2%
37. C[N+](C)(C)CCOP(=O)([O-])OC[C@H](O)CO  -9.67%
38. Cc1ccc(-c2csc3nnc(SCC(=O)NCc4ccco4)n23)cc1  -9.6%
39. O=C(Nc1ccc([N+](=O)[O-])cc1)OCCc1ccccn1  -9.24%
40. COc1ccccc1C(=O)N/C(=C/c1ccc2c(c1)OCO2)C(=O)Nc1cccc(C(=O)O)c1  -8.86%
41. Cc1ccc(C)c(S(=O)(=O)N2CC(=O)Nc3ccccc32)c1  -8.66%
42. CC1CN(C(=S)Nc2ccc(Br)cc2Cl)CC(C)O1 (stereo not given)  -8.66%
43. CC(CC(=O)C1C(C)C=CCC1(C)C)NNC(N)=O (stereo not given)  -7.87%
44. CCCNC(=O)CCc1c(C)nc2c(c(C)nn2-c2ccccc2)c1C  -7.79%
45. Nc1nnc(SCn2nnc3ccccc3c2=O)s1  -7.27%
46. CCc1c(C)nc(N)n2c(SCC(=O)NC3CCCCC3)nnc12  -6.99%
47. CN1C(=O)CC(N2CCN(c3ccccn3)CC2)C1=O (stereo not given)  -6.92%
48. CN(C)c1ccc(CSc2ccccc2)cc1  -5.38%
49. CC(=O)Nc1ccc(S(=O)(=O)NC(C)C(=O)OCC(=O)NC2CCCC2)cc1 (stereo not given)  -5.16%
50. O=C(Nc1cccc(Cl)c1)c1csnn1  -4.55%
51. Cc1sc2c(c1C)c(=O)n(-c1ccccc1)c(=O)n2CC(=O)NCC1CCCO1 (stereo not given)  -4.2%
52. CCc1ccc(-n2nc(C)c3c(C)cc(=O)n(CC(=O)Nc4ccc(F)cc4C)c32)cc1  -3.03%
53. CC(=O)Nc1ccc(CN2CCC(Oc3ccc(C(=O)N4CCCC4)cc3)CC2)cc1  -2.76%
54. O=C(Cc1ccc(Br)cc1)NCCN1CCOCC1  -2.63%
55. Cc1cc(C)n2nc(C(=O)NC(C)(C)C)nc2n1  -2.42%
56. O=C(O)C(c1cccs1)C1(O)CCCCC1 (stereo not given)  -1.75%
57. CCOc1ncccc1C(=O)OCC(=O)N1c2ccccc2CC1C (stereo not given)  -1.22%
58. CS(=O)(=O)c1cccc(-c2ccc3nncn3c2)c1  -1.13%
59. COc1ccc(N)c(C)c1  -0.894%
60. CCN1CCCC1Cn1cnc2c([nH]c3cc(OC)ccc32)c1=O (stereo not given)  -0.0102%
61. S=c1[nH]nc(-c2ccco2)n1/N=C/c1ccccc1  0.392%
62. COC(=O)c1cc(NC(=O)CC2C(=O)NCCN2C(=O)c2ccc(F)cc2)cc(C(=O)OC)c1 (stereo not given)  0.411%
63. C=CCNC(=S)N/N=C/c1ccc(OCc2ccccc2)cc1  0.63%
64. O=C(O)CSCC(=O)Nc1cccc(C(F)(F)F)c1  1.22%
65. COc1ccc(C)cc1N(CC(=O)NC(C)c1ccccc1)S(C)(=O)=O (stereo not given)  1.25%
66. CCN(CC)C(=O)c1nc[nH]c1C(=O)N(C)Cc1ccccc1  1.62%
67. Nc1ccc(C(=O)NCc2ccccc2)cc1  2.25%
68. CSCC[C@H](NC(=O)CCCn1nnc2ccccc2c1=O)C(=O)O  2.85%
69. NC(=O)C1(Nc2ccccc2Cl)CCCC1  3.37%
70. CSc1ccccc1C(=O)OCC(=O)N1CCN(C(C)=O)CC1  3.66%
71. CC(C)C[C@H](NC(=O)NCCc1ccc(Cl)cc1)C(=O)O  3.73%
72. NC(=O)N/N=C\c1cccs1  3.85%
73. [O-][n+]1ccc(OCc2ccccc2)cc1  3.86%
74. NCCC[C@H](N)CC(=O)N[C@H]1CNC(=O)[C@H]([C@H]2C[C@H](O)NC(N)=N2)NC(=O)/C(=C/NC(N)=O)NC(=O)[C@H](CO)NC(=O)[C@H](CO)NC1=O (β3hOrn-[Dap]SS[ΔAla(Z-3-ureido)][X11]; lactam 1-C)  4.1%
75. O=C(c1ccc(F)cc1)N1CCCC(C(=O)N2CCCCC2)C1 (stereo not given)  4.71%
76. C[C@H]1CN([C@@H](C)CO)C(=O)c2cc(-c3ccccc3F)cnc2O[C@H]1CN(C)C(=O)C1CCOCC1  4.98%
77. O=c1[nH]nc(Cc2ccccn2)c2ccccc12  6.26%
78. COc1ccc(C2OC(=O)CC2C(=O)NC(C)C)cc1 (stereo not given)  7.56%
79. Cc1ccc(NC(=O)Cn2nnc(C(=O)NCc3ccco3)c2N)c(C)c1  7.88%
80. Cc1nc(CC(=O)NNS(=O)(=O)c2ccc(F)c(Cl)c2)cs1  8.87%
81. Cc1nnc(SCC(=O)NCc2cccs2)[nH]c1=O  10.3%
82. COc1ccc2oc(=O)c(C(=O)N3CCCC3)cc2c1  10.7%
83. O=C1C(=O)N(CCN2CCOCC2)C(c2cccc(Cl)c2)/C1=C(/O)c1ccc2c(c1)OCO2 (stereo not given)  12.4%
84. Cc1cc(-c2n[nH]c(=S)n2/N=C/c2ccco2)n[nH]1  13.9%
85. CCOc1cc(C)ccc1OCc1nnc(SCC(=O)Nc2cccc(C(=O)O)c2)n1-c1ccccc1  20.3%
86. Cc1cc(C)n(CC(C)NCc2c(C(=O)N3CCOCC3)nc3c(C)cccn23)n1 (stereo not given)  26.9%

With `CN(C)c1ccc(CN2CCOc3ccc(CN4CCC(O)(c5cccnc5)CC4)cc3C2)cc1` the Potency was 16.4 µM (active).
For `O=C(c1cccs1)N1CCCC(c2nc(-c3ccc(F)cc3)no2)C1` (stereo not given), the Potency was 16.4 µM (active).
For `S=c1[nH]nc(-c2cccnc2)n1/N=C/C(Cl)=C\c1ccccc1`, the Potency was 23.1 µM (active).
In the case of `Cc1cc(-c2n[nH]c(=S)n2/N=C/C(Br)=C/c2ccccc2)n[nH]1`, the Potency is reported as 2.06 µM (active).
For `COc1ccc(-c2ccc(C(=O)NC(C)C)c3occc23)c(C)c1`, the Potency was 16.4 µM (active).
For `COc1ccc(-c2ccc(C(=O)NCCN3CCOCC3)c3occc23)c(C)c1`, the Potency was 20.6 µM (active).
For `COC(=O)c1ccc(NC(=O)CCc2c(C)nc3c(c(C)nn3-c3ccc(C)cc3)c2C)cc1`, the Potency was 6.51 µM (active).
With `O=C(Nc1ccccc1)c1nnsc1S(=O)(=O)c1ccc(Cl)cc1` the Potency was 2.59 µM (active).
In the case of `O=C(NNc1ccccc1Cl)C(O)(c1cccc(C(F)(F)F)c1)c1cccc(C(F)(F)F)c1`, the Potency is reported as 16.4 µM (active).
With `CN(C)c1cc[n+](Cc2ccccc2)cc1` the Potency was 0.411 µM (active).
With `c1ccc(Cc2cc[n+](Cc3ccccc3)cc2)cc1` the Potency was 20.6 µM (active).
With `Cc1c(CCOC(=O)CC23CC4CC(CC(C)(C4)C2)C3)sc[n+]1Cc1ccc([N+](=O)[O-])cc1` the Potency was 18.4 µM (active).
In the case of `CCOc1ccccc1NC(=O)Cn1nnc(C(=O)NCc2cccs2)c1N`, the Potency is reported as 130 nM (active) and 51.7 nM (active).
With `Nc1ccc(S(=O)(=O)NC(=O)c2ccccc2)cc1` the Potency was “inactive”.
With `Nc1ccc(C(=O)Nc2ccccc2N)cc1` the Potency was 2.37 µM (active) and 3.26 µM (active).
With `O=C(Nc1cccc(C(F)(F)F)c1)c1cc(Br)cc(Br)c1O` the Potency was 13.3 µM (active).
In the case of `CNC(=S)N/N=C/c1ccc(OCc2ccccc2)c(Br)c1`, the Potency is reported as 10.3 µM (active).
In the case of `Cc1ccc2nc(Nc3ccccc3)cc(C)c2c1`, the Potency is reported as 10.3 µM (active).
For `CCOC(=O)c1ccc(NC(=O)Cn2c(=O)cc(C)c3c(C)nn(-c4cccc(F)c4)c32)cc1`, the Potency was 18.4 µM (active).
